Values joined by “and” are separate entries in the source; they are usually repeats but may differ in a detail not shown here. Equal entries are not always repeated. Results filed as inconclusive are left out. Active and inactive are the calls of the source. Unless noted, the call rests on the fitted dose curve.
Key:
[1] = qHTS Assay for Lipid Storage Modulators (AID 1519); conditions: Drosophila S3 cells, BODIPY lipid droplet/cell ratio, laser cytometry, cells loaded with oleic acid; on activity change, negative = inhibition: on the % scale 0 is the no-effect control and ±100 the full control effect
Outline: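 Cells seeded at 5,000 per well were treated with compounds over a concentration series and loaded with oleic acid (400 uM, as added). Lipid droplet fluorescence (488 nm excitation, 500-530 nm channel) was read by laser-scanning cytometry and normalized to 20 uM Triacsin C.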

[2] = Cell Viability - LYMP2-018 (AID 985; active means well fitted curve in the direction sought with a large enough effect; an effect the other way counts as inactive or inconclusive;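 further: compound exposure lasted 24 hr at 37 °C; plate controls were DMSO only for no effect and tetraoctylammonium bromide at 92 µM for full effect; nearly all actives have a fitted effect of over 50% in size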); conditions: LYMP2-018 lymphoblastoid cells, viability (qHTS); series mostly up to 92.2 µM
Outline: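 Acute cytotoxicity is scored as a concentration-dependent drop in intracellular ATP after 24 hr exposure of the lymphoblastoid line in complete culture medium, measured by luciferase luminescence. Potency is expressed as AC50 from Hill modelling.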

[3] = Cell Viability - LYMP2-020 (AID 986; active means well fitted curve in the direction sought with a large enough effect; an effect the other way counts as inactive or inconclusive;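 further: cells exposed to compound for 24 h at 37 °C; plate controls were DMSO only for no effect and tetraoctylammonium bromide at 92 µM for full effect; nearly all actives have a fitted effect of over 55% in size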); conditions: series mostly up to 92.2 µM
Outline: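 Acute cytotoxicity in a human lymphoblastoid line is scored as a concentration-dependent fall in cellular ATP after 24 hr at 37 C in complete medium. The positive control is tetraoctylammonium bromide, and potency is given as Hill-fit AC50.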

[4] = Cell Viability - LYMP2-022 (AID 987; active means well fitted curve in the direction sought with a large enough effect; an effect the other way counts as inactive or inconclusive;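 further: cells exposed to compound for 24 hr; 0% = DMSO alone and full effect = tetraoctylammonium bromide at 92 µM; nearly all actives have a fitted effect of over 55% in size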); conditions: LYMP2-022 lymphoblastoid cell viability; series mostly up to 92.2 µM
Outline: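 Acute toxicity in a human lymphoblastoid line is scored as decreased intracellular ATP after 24 hr compound treatment at 37 C. ATP is measured by CellTiter-Glo luminescence; curves are fitted with the Hill equation to give AC50.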

[5] = Cell Viability - LYMP2-024 (AID 988; active means well fitted curve in the direction sought with a large enough effect; an effect the other way counts as inactive or inconclusive;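 further: cells exposed to compound for 24 hr at 37 °C; plate controls were DMSO only for no effect and 92 µM tetraoctylammonium bromide for full effect; nearly all actives have a fitted effect of over 60% in size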); conditions: LYMP2-024 lymphoblastoid cell viability; series mostly up to 92.2 µM
Outline: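 Acute toxicity is measured as concentration-dependent loss of intracellular ATP in a human lymphoblastoid line treated 24 hours at 37 C. Luciferase luminescence quantifies ATP; AC50 values come from standard Hill-equation modelling.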

[6] = Cell Viability - LYMP2-026 (AID 989; active means well fitted curve in the direction sought with a large enough effect; an effect the other way counts as inactive or inconclusive;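 further: cells exposed to compound for 24 h at 37 °C; on the % scale 0 is the no-effect control and ±100 the full control effect; nearly all actives have a fitted effect of over 50% in size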); conditions: LYMP2-026 lymphoblastoid cell viability, qHTS; series mostly up to 92.2 µM
Outline: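 Concentration-dependent loss of intracellular ATP in human lymphoblastoid cells after 24 hr at 37 C, quantified by luciferase luminescence. AC50 derived from standard Hill equation.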

[7] = target: Alpha-galactosidase A (Homo sapiens) (UniProt P06280); test: Counterscreen for Glucocerebrosidase Inhibitors: qHTS Assay for Human alpha-Galactosidase at pH 4.5 (AID 992; active means well fitted curve in the direction sought with a large enough effect; an effect the other way counts as inactive or inconclusive; further: 0% is about no effect); conditions: purified enzyme, fluorogenic substrate; series mostly up to 76.9 µM
Alpha-galactosidase A (Homo sapiens), sequence (P06280 whole entry, looked up): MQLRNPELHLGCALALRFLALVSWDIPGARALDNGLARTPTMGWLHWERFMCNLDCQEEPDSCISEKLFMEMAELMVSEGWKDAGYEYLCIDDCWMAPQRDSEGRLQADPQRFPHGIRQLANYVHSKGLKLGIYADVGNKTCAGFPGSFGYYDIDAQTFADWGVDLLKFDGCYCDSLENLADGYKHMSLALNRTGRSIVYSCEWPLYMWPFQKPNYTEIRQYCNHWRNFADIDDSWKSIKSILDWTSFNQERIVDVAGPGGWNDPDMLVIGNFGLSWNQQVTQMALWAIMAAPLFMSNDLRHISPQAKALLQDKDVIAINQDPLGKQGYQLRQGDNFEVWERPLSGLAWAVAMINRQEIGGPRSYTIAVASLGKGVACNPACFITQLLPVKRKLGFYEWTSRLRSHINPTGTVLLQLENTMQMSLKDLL
Outline: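 Human enzyme (2 nM) with 80 uM 4-methylumbelliferyl alpha-D-galactopyranoside in 50 mM citric acid, 0.005% Tween-20, pH 4.5, 20 min at room temperature. Compounds 0.7 nM–77 uM; fluorescence Ex 365/Em 440 after pH 10 stop; AC50 from Hill fits.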

[8] = Cell Viability - LYMP1-002 - Assay at 24 hr (AID 993; active means well fitted curve in the direction sought with a large enough effect; an effect the other way counts as inactive or inconclusive; further: on the % scale 0 is the no-effect control and ±100 the full control effect); conditions: LYMP1-002 lymphoblastoid cells viability; series mostly up to 92.2 µM
Outline: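 qHTS, LYMP1-002 lymphoblastoid, 24 h cpd, 37 C, CellTiter-Glo ATP luminescence; AC50 via Hill eq.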

[9] = Cell Viability - LYMP1-002 - Assay at 40 hr (AID 994; active means well fitted curve in the direction sought with a large enough effect; an effect the other way counts as inactive or inconclusive;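 further: 0% = DMSO only and full inhibition = 92 µM tetraoctylammonium bromide; nearly all actives have a fitted effect of over 60% in size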); conditions: LYMP1-002 lymphoblastoid cell viability; series mostly up to 92.2 µM
Outline: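 Viability in the human lymphoblastoid line was measured as intracellular ATP via CellTiter-Glo after 40 hr compound exposure. Tetraoctylammonium bromide served as positive control.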

[10] = target: alpha-glucosidase (Oryza sativa, rice) (UniProt Q653V4); test: Counterscreen for Glucocerebrosidase Inhibitors: qHTS Assay for Rice alpha-Glucosidase at pH 5.0 (AID 997; active means well fitted curve in the direction sought with a large enough effect; an effect the other way counts as inactive or inconclusive;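 further: 0% = full activity with enzyme and -100% = basal without enzyme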); conditions: rice alpha-glucosidase enzyme activity; series mostly up to 76.9 µM
Outline: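 Rice alpha-glucosidase (4 nM final) with 400 uM 4-methylumbelliferyl-alpha-D-glucopyranoside in citrate buffer pH 5.0, 20 min at room temperature, stopped at pH 10; fluorescence 365/440 nm, compounds 0.7 nM–77 uM, AC50 from Hill fits.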

[11] = measured here: cell count channel max response
[12] = measured here: lipid channel max response

Structure (SMILES): CCN(CC)CCCC(C)Nc1ccnc2cc(Cl)ccc12 (stereo not given)
- activity change, negative = inhibition ([1]; at 57.5 µM (top of the series)): 4.83% (inactive)
- max response [1, 11]: 12.7%
- max response [1, 12]: 21.7%

Structure (SMILES): NS(=O)(=O)c1cc2c(cc1Cl)NC=NS2(=O)=O
- outcome [2]: inactive
- outcome [3]: inactive
- outcome [4]: inactive
- outcome [5]: inactive
- outcome [6]: inactive
- outcome [7]: inactive
- outcome [8]: inactive
- outcome [9]: inactive
- outcome [10]: inactive
- activity change, negative = inhibition ([1]; at 25.7 µM (top of the series)): -2.79% (inactive)
- activity change, negative = inhibition ([1]; at 57.5 µM (top of the series)): 7.25% (inactive) and -0.143% (inactive)
- max response [1, 11]: 3.82% and 7.17% and -12.5%
- max response [1, 12]: 1.14% and 18.5% and -16.5%

Structure (SMILES): O=C(O)COCCN1CCN(C(c2ccccc2)c2ccc(Cl)cc2)CC1 (stereo not given)
- activity change, negative = inhibition ([1]; at 57.5 µM (top of the series)): 5.98% (inactive)
- max response [1, 11]: 4.08%
- max response [1, 12]: 13.6%

Structure (SMILES): CC(C)(C)NCC(O)c1ccc(O)c(CO)c1 (stereo not given)
- activity change, negative = inhibition ([1]; at 57.5 µM (top of the series)): 0.332% (inactive) and 5.35% (inactive)
- max response [1, 11]: 11.9% and -13.2%
- max response [1, 12]: 15.4% and -7.47%

Structure (SMILES): CCCc1nn(C)c2c(=O)[nH]c(-c3cc(S(=O)(=O)N4CCN(C)CC4)ccc3OCC)nc12
- activity change, negative = inhibition ([1]; at 57.5 µM (top of the series)): 9.83% (inactive)
- max response [1, 11]: 12.2%
- max response [1, 12]: 27.6%

Structure (SMILES): CN1CCN(CCCN2c3ccccc3Sc3ccc(C(F)(F)F)cc32)CC1
- outcome [7]: inactive
- outcome [10]: inactive
- activity change, negative = inhibition ([1]; at 25.7 µM (top of the series)): -6.05% (inactive)
- activity change, negative = inhibition ([1]; at 57.5 µM (top of the series)): 7.35% (inactive)
- max response [1, 11]: -17.1% and 19.1%
- max response [1, 12]: -20.9% and 29.4%

Structure (SMILES): c1ccc([C@H]2CN3CCSC3=N2)cc1
- activity change, negative = inhibition ([1]; at 57.5 µM (top of the series)): 0.161% (inactive)
- max response [1, 11]: 21.4%
- max response [1, 12]: 20.7%

Structure (SMILES): CC(C)C[C@H](NC(=O)[C@@H](O)[C@H](N)Cc1ccccc1)C(=O)O
- activity change, negative = inhibition ([1]; at 57.5 µM (top of the series)): -0.597% (inactive)
- max response [1, 11]: -1.56%
- max response [1, 12]: -0.689%

Structure (SMILES): O=C1CCC(N2C(=O)c3ccccc3C2=O)C(=O)N1 (stereo not given)
- activity change, negative = inhibition ([1]; at 57.5 µM (top of the series)): 4.49% (inactive) and -2.08% (inactive)
- max response [1, 11]: 6.67% and -27.8%
- max response [1, 12]: 12.7% and -27.8%

Structure (SMILES): CCOC(=O)C1=C[C@]2(CC)CCCN3CCc4c(n1c1ccccc41)[C@@H]32
- activity change, negative = inhibition ([1]; at 57.5 µM (top of the series)): -17.2% (inactive)
- max response [1, 11]: -25.8%
- max response [1, 12]: -38.8%

Structure (SMILES): CC(C[N+](C)(C)C)OC(N)=O (stereo not given)
- activity change, negative = inhibition ([1]; at 57.5 µM (top of the series)): 0.608% (inactive)
- max response [1, 11]: -11.2%
- max response [1, 12]: -6.21%

Structure (SMILES): Clc1cccc(Cl)c1NC1=NCCN1
- outcome [7]: inactive
- outcome [10]: inactive
- activity change, negative = inhibition ([1]; at 25.7 µM (top of the series)): -3.52% (inactive)
- activity change, negative = inhibition ([1]; at 57.5 µM (top of the series)): 4.4% (inactive) and 1.2% (inactive)
- max response [1, 11]: 3.68% and -5.77% and -17.1%
- max response [1, 12]: -1.31% and -6% and -15.4%

Structure (SMILES): Nc1nc2ccc(OC(F)(F)F)cc2s1
- outcome [7]: inactive
- outcome [10]: inactive
- activity change, negative = inhibition ([1]; at 25.7 µM (top of the series)): -1.29% (inactive)
- activity change, negative = inhibition ([1]; at 57.5 µM (top of the series)): 1.85% (inactive)
- max response [1, 11]: -7.42% and -26.5%
- max response [1, 12]: -8.28% and -25.3%

Structure (SMILES): Cc1[nH]c(=O)c(C#N)cc1-c1ccncc1
- outcome [7]: inactive
- outcome [10]: inactive
- activity change, negative = inhibition ([1]; at 25.7 µM (top of the series)): 2.58% (inactive)
- activity change, negative = inhibition ([1]; at 57.5 µM (top of the series)): -0.858% (inactive)
- max response [1, 11]: -8.19% and -12.8%
- max response [1, 12]: -4.74% and -14.2%

Structure (SMILES): Cc1ccccc1C(OCCN(C)C)c1ccccc1 (stereo not given)
- activity change, negative = inhibition ([1]; at 57.5 µM (top of the series)): -0.936% (inactive)
- max response [1, 11]: -31.3%
- max response [1, 12]: -33.7%

Structure (SMILES): COc1ccc2nc(S(=O)Cc3ncc(C)c(OC)c3C)[nH]c2c1 (stereo not given)
- activity change, negative = inhibition ([1]; at 25.7 µM (top of the series)): -4.82% (inactive)
- max response [1, 11]: 6.97%
- max response [1, 12]: 1.74%

Structure (SMILES): N#Cc1ccc(C(c2ccc(C#N)cc2)n2cncn2)cc1
- activity change, negative = inhibition ([1]; at 25.7 µM (top of the series)): 0.817% (inactive)
- max response [1, 11]: -19.8%
- max response [1, 12]: -18.7%

Structure (SMILES): Nc1ccc(S(=O)(=O)Nc2ccnn2-c2ccccc2)cc1
- outcome [7]: inactive
- outcome [10]: inactive
- activity change, negative = inhibition ([1]; at 25.7 µM (top of the series)): -1.01% (inactive)
- activity change, negative = inhibition ([1]; at 57.5 µM (top of the series)): 14.1% (inactive)
- max response [1, 11]: -3.22% and 11.1%
- max response [1, 12]: -3.23% and 26.2%

Structure (SMILES): CCCc1nc2c(C)cc(-c3nc4ccccc4n3C)cc2n1Cc1ccc(-c2ccccc2C(=O)O)cc1
- activity change, negative = inhibition ([1]; at 57.5 µM (top of the series)): -11.9% (inactive)
- max response [1, 11]: -6.13%
- max response [1, 12]: -15.7%

Structure (SMILES): Cc1ccc(N(CC2=NCCN2)c2cccc(O)c2)cc1
- outcome [7]: inactive
- outcome [10]: inactive
- activity change, negative = inhibition ([1]; at 25.7 µM (top of the series)): 1.77% (inactive)
- activity change, negative = inhibition ([1]; at 57.5 µM (top of the series)): 11.7% (inactive) and 0.54% (inactive)
- max response [1, 11]: -12.1% and 5.79% and 62.4%
- max response [1, 12]: -8.46% and 20.7% and 65.8%

Structure (SMILES): NNCCc1ccccc1
- outcome [7]: inactive
- outcome [10]: inactive
- activity change, negative = inhibition ([1]; at 25.7 µM (top of the series)): 1.11% (inactive)
- activity change, negative = inhibition ([1]; at 57.5 µM (top of the series)): 11.9% (inactive)
- max response [1, 11]: 3.17% and -11.1%
- max response [1, 12]: -2.33% and 4.58%

Structure (SMILES): Cn1cnc([N+](=O)[O-])c1Sc1ncnc2nc[nH]c12
- outcome [7]: inactive
- outcome [8]: inactive
- outcome [10]: inactive
- activity change, negative = inhibition ([1]; at 25.7 µM (top of the series)): -1.38% (inactive)
- activity change, negative = inhibition ([1]; at 57.5 µM (top of the series)): 0.323% (inactive) and -0.298% (inactive)
- max response [1, 11]: 0.534% and 6.17% and -33.4%
- max response [1, 12]: 0.0916% and 9.95% and -32.9%

Structure (SMILES): Cc1oncc1C(=O)Nc1ccc(C(F)(F)F)cc1
- outcome [7]: inactive
- outcome [10]: inactive
- activity change, negative = inhibition ([1]; at 25.7 µM (top of the series)): 0.243% (inactive)
- activity change, negative = inhibition ([1]; at 57.5 µM (top of the series)): 13.4% (inactive) and -0.067% (inactive)
- max response [1, 11]: -14.5% and 1.19% and -29.1%
- max response [1, 12]: -15.6% and 18.5% and -28.2%

Structure (SMILES): CCn1cc(C(=O)O)c(=O)c2cc(F)c(N3CCNC(C)C3)c(F)c21 (stereo not given)
- activity change, negative = inhibition ([1]; at 57.5 µM (top of the series)): 5.34% (inactive)
- max response [1, 11]: 16.3%
- max response [1, 12]: 26.1%
